MCF10A rereplic: DNA re-replication induction in MCF 10a cells; MCF 10A DNA re-replication, Hoechst nuclear intensity, 48 h; Potency, µM (series often up to 46.1 µM), for inactives: top-dose activity, positive = re-replication, hits mostly activators; 350,000 tested, 2.9% active; AID 624296; further: % of control where 0% means no effect; nearly all actives have a fitted effect of over 50% in size
HT1080 IDH1KD tx: HT-1080 IDH1 knockdown cell toxicity (counter line). 360,000 tested, 2% active. HT-1080 IDH1 knockdown viability, ATP luminescence, 48 h. Potency, µM (highest dose often 46.1 µM), for the others: at the highest dose activity, negative = toxicity, most hits filed as cytotoxic;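 further: 0% = DMSO wells and -100% = cell-free medium wells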
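After a 2 h attachment period, IDH1KD HT-1080 cells took pin-transferred compound for 48 h at 37 °C; ATP-based luminescence after 10 min room-temperature reagent incubation reported viability.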
SW480 rerep: inducers of DNA re-replication in SW480 colon cancer cells | AID 624297 | Potency, µM (series often up to 46.1 µM), for the others: at the highest dose re-replication activation, hits mostly activators | SW480 DNA re-replication, Hoechst DNA content imaging, 48 h | 340,000 tested, 1.8% active; further: % of control where 0% means no effect; nearly all actives have a fitted effect of over 55% in size
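Treated cells incubate 48 hr (37 C, 5% CO2), are stained 40 min with Hoechst, and nuclear fluorescence is enumerated; a rise in nuclei with high DNA signal marks re-replication.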
HT1080NT lethal: kills 2HG-producing HT-1080-NT fibrosarcoma cells | HT-1080-NT fibrosarcoma viability, CellTiter-Glo ATP luminescence, 48 h | 360,000 tested, 1.6% active | Potency, µM (top dose mostly 46.1 µM), inactives show at the highest dose activity, negative = less viability, actives largely listed as cytotoxic;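 further: NT is the 2HG producing partner of a matched IDH1 knockdown line; 0% = DMSO-treated cells and -100% = media-only wells without cells; nearly all actives have a fitted effect of over 55% in size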
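Fibrosarcoma NT cells, 750 per well in 5% FBS RPMI, were exposed to compound for 48 hours. Viability: CellTiter-Glo luminescence.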
KB-3-1 cytotox: kills parental KB-3-1 adenocarcinoma cells; KB-3-1 viability, CellTiter-Glo ATP luminescence, 72 h; Potency, µM (doses to about 46.1 µM), most hits filed as cytotoxic; 400,000 tested, 1.4% active; further: on the % scale 0 is the no-effect control and ±100 the full control effect; nearly all actives have a fitted effect of over 60% in size
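Parental KB-3-1 adenocarcinoma cells in phenol-red-free DMEM with 10% FBS were pin-treated with compounds at several concentrations, incubated 72 h at 37 °C, and viability read by CellTiter-Glo luminescence; concentration-effect curves were fitted after normalization.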
KB-V1 MDR tox: kills drug-selected multidrug resistant KB-V1 cells | Potency, µM (top dose mostly 46.1 µM), usual class: cytotoxic | KB-V1 MDR cells viability, CellTiter-Glo, 72 h | 400,000 tested, 3.4% active; further: on the % scale 0 is the no-effect control and ±100 the full control effect; nearly all actives have a fitted effect of over 60% in size
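Cells of the MDR subline KB-V1 are plated, dosed with compound at multiple concentrations, and incubated 72 h at 37 degrees C; CellTiter-Glo is then added and luminescence read after 10 min.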
Starred values were filed as active, the others as inactive; i = inactive; ? = inconclusive; . = not tested or not shown; [ ] = dose if it differs, or a comment. Shown are actives, neighbours in structure and some others; about 8% of the full set was active somewhere. The call rests on the fitted dose curve; in most records, active means well fitted curve in the direction sought with a large enough effect; inconclusive means small, poorly fitted or top-dose-only effect, or another doubt; inactive means no such curve, though single readings can be large; an effect the other way counts as inactive or inconclusive. Potency means the concentration at half of the fitted maximal effect.

SMILES	MCF10A rereplic	HT1080 IDH1KD tx	SW480 rerep	HT1080NT lethal	KB-3-1 cytotox	KB-V1 MDR tox
Cc1cn2c(=O)c(S(=O)(=O)Nc3ccc(OC(F)(F)F)cc3)c(C)nc2s1	.	.	.	.	i	i
COc1ccc(C(=O)N=c2sc3c(C)ccc(OC)c3n2C)cc1OC	10.9%	8.8%	-2.1%	9.2%	?	18.4µM*
CCN(CC)CCNC(=O)c1cc2c(-c3ccc(Cl)cc3)nn(C)c2s1	31.5%	18.4µM*	?	18.4µM*	?	?
Cc1cc(C)cc(NC(=O)Cn2nnc(C(=O)NCc3ccc(F)cc3)c2N)c1	?	-4.3%	29.1µM*	-4.0%	i	i
COc1ccc(NS(=O)(=O)c2cc(C(=O)O)ccc2C)cc1	3.1%	2.4%[9.24 µM]	-6.1%	-26.5%	i	i
O=C(COCc1cc(-c2cccs2)on1)NCc1ccccc1Cl	.	.	.	.	i	i
COc1ccc(-c2noc(CSc3nnc(-c4ccncc4)n3-c3cccc(C)c3)n2)cc1OC	.	.	.	.	i	i
COc1cc(O)sc1C=Nc1ccc(Cl)cc1Cl	?	1.4%	2.0%	17.2%	i	20.6µM*
COc1ccc(-n2c(SCc3nc(-c4ccc(Cl)cc4)no3)nnc2-c2ccncc2)cc1	.	.	.	.	i	?
O=C(NCC1(N2CCOCC2)CCCCC1)c1cccc(S(=O)(=O)N2CCc3ccccc3C2)c1	14.6µM*	-16.2%	5.6%	-5.2%	i	i
O=C(c1cccs1)N1N=C(c2ccccc2)CC1c1ccccc1O (stereo not given)	?	-22.2%	?	-27.6%	i	i
Cc1nc2oc3c(NCc4ccccn4)ncnc3c2c2c1COC(C)(C)C2	5.3%	1.0%	2.6%	-2.7%	?	2.06µM*
CN(C)c1ccc(C(CNS(=O)(=O)c2ccc3ccccc3c2)c2c[nH]c3ccccc23)cc1 (stereo not given)	?	0.2%	-6.2%	-1.8%	i	14.6µM*
CC(C)CCn1nnc2sc(-c3ccccc3)cc2c1=O	.	.	.	.	i	i
O=C(CNC(=O)Cc1ccccc1)NCc1cccs1	0.5%	17.0%	-3.2%	12.8%	i	i
Cc1ccccc1C(=O)NNc1ccc(-c2csnn2)cc1	18.4µM*	8.2µM*	3.3%	?	i	i
COc1cccc(/C=C/c2nc(C#N)c(N(C)Cc3ccccc3)o2)c1	.	.	.	.	i	i
CN(C)c1ccc(/C=N/N(CCC(=O)NC(C)(C)C)C2=NS(=O)(=O)c3ccccc32)cc1	18.4µM*	16.7%	18.4µM*	15.2%	i	i
CC(=O)Nc1ccc(C(=O)CSc2nnc3cc(C)c4ccccc4n23)cc1	.	.	.	.	i	?
COc1ccc(-c2cc(C(=O)Oc3cccc(C)c3)c3cc(C)ccc3n2)cc1	.	.	.	.	i	?
Cc1cc(NC(=O)CSc2nc3sc4c(c3c(=O)n2C)CCCC4)no1	18.7%	-3.0%	17.1%	0.6%	i	i
Cc1ccc2cn[nH]c2c1NC(=S)NC(=O)c1ccccc1	4.1%	-4.8%	-0.4%	-1.9%	i	20.6µM*
Cc1ccc2c(=O)cc(C(=O)Nc3nnc(CC(C)C)s3)oc2c1C	.	.	.	.	i	?
O=C(C[n+]1cccc2cccc(O)c21)c1ccccc1	.	.	.	.	i	i
COC(=O)c1cc2occc2n1Cc1ccc(Cl)cc1	16.4µM*	-0.1%	?	6.7%	i	i
SMILES	MCF10A rereplic	HT1080 IDH1KD tx	SW480 rerep	HT1080NT lethal	KB-3-1 cytotox	KB-V1 MDR tox
Cc1ccccc1NC(=O)CCC(=O)N/N=C/c1cc([N+](=O)[O-])ccc1O	?	?	?	-24.1%	i	20.6µM*
O=C(/C=C/c1ccc2c(c1)OCO2)NCCSCc1c(Cl)cccc1Cl	9.2µM*	?	-6.9%	-10.6%	i	?
COc1cc(/C=N/NC(=O)c2cccc3ccccc23)ccc1OCC(N)=O	0.3%	-0.7%	-6.6%	-8.4%	i	i
CCc1cccc(NC(=O)c2c(N3CCCC3=O)c3cc(C)ccc3n2C)c1	.	.	.	.	?	18.4µM*
O=C(Nc1ccc(Cl)c(C(F)(F)F)c1)Nc1nnc(-c2ccncc2)s1	.	.	.	.	?	i
COc1ccc(-n2cc(-c3ccc(Br)cc3)[nH]c2=S)cc1	4.1%	13.0%	-0.2%	7.7%	i	i
CN(C)c1ccc(/C=C2\C(=O)/C(=C\c3ccc(N(C)C)cc3)c3ccccc32)cc1	.	.	.	.	i	i
O=S(=O)(c1ccc(Oc2ccc(F)c(Cl)c2)nc1)N1CCOCC1	-5.4%	-3.8%	-5.9%	-0.1%	i	23.1µM*
Cc1c(C2(c3cc(C(C)C)c(O)c(Br)c3C)OS(=O)(=O)c3ccccc32)cc(C(C)C)c(O)c1Br	.	.	.	.	i	i
CC(=O)OC(C)(C)/C=C/C(=O)[C@](C)(O)C1[C@H](O)C[C@@]2(C)C3CC=C4C(C=C(O[C@@H]5O[C@H](CO)[C@@H](O)[C@H](O)[C@H]5O)C(=O)C4(C)C)[C@]3(C)C(=O)C[C@]12C (stereo not given in full)	5.17µM*	23.1µM*	0.92µM*	?	?	?
CC1CCN(C(c2cccs2)c2nnnn2Cc2ccccc2)CC1 (stereo not given)	2.9%	-24.4%	0.3%	-18.2%	?	14.6µM*
COC(=O)c1cc2sc(C)cc2n1CC(=O)Nc1ccc(C)cc1Cl	.	.	.	.	i	i
COCCNC(=O)COC(=O)/C=C/c1c(C)nn(Cc2ccc(Cl)cc2Cl)c1Cl	12.6µM*	?	-27.0%	-27.2%	?	?
COc1ccc(Cl)cc1NC(=O)Cn1cc2c(n1)CCC(C)C2 (stereo not given)	.	.	.	.	i	i
CC1=C(C(=O)Nc2ccccc2C)C(c2cccs2)n2nc(SCc3ccccc3)nc2N1 (stereo not given)	.	.	.	.	i	i
O=C1CN(C(=O)Cn2ncc(Cl)c(Cl)c2=O)c2ccccc2N1	1.84µM*	4.11µM*	13.7%	4.61µM*	?	?
COc1ccc(CCNC(=O)NCc2noc3ccc(C)cc23)c(OC)c1	.	.	.	.	i	i
O=C(NCc1ccccc1)c1cccc(NC(=O)c2ccccc2)c1	-32.3%	?	16.9%[9.22 µM]	?	23.1µM*	i

Screening results: PubChem BioAssay, National Center for Advancing Translational Sciences (NCATS)
